Assay results taken from PubChem BioAssay (NCATS).
Inconclusive results are not listed. Where a call stands in place of a potency, no number is given. Active and inactive are the calls of the source. Calls follow the shape of the dose curve; as a rule, active = well fitted curve in the direction sought with a large enough effect; inconclusive = small, poorly fitted or top-dose-only effect, or another doubt; inactive = no such curve, though single readings can be large; an effect the other way counts as inactive or inconclusive.

Legend:
[1] = target: Nuclear receptor subfamily 1 group I member 3 (Homo sapiens) (UniProt Q14994); test: qHTS for Constitutive Androstane Receptor (CAR) Antagonist screened against the NCATS CANVASS Library (AID 1347372);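 also: cells stimulated with 50 nM CITCO agonist so inhibition reflects antagonism; luciferase from CYP2B6 promoter reporter driven by hCAR in HepG2 cells; series mostly up to about 46 µM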
Sequence of Nuclear receptor subfamily 1 group I member 3 (Homo sapiens) (Q14994 whole entry, looked up): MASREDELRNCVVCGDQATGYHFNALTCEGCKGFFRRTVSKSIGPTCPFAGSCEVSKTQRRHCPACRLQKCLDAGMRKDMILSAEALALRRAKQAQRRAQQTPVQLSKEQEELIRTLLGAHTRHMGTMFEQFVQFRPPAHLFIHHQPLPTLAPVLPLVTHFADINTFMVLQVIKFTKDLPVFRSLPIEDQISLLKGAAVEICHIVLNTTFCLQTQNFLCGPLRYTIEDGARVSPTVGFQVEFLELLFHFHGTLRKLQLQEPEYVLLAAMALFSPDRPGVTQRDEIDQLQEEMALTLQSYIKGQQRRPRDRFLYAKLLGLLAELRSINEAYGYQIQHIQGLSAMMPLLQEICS
Outline: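 Cells were seeded and left 4hr to attach, then received compound at 11 concentrations and 50 nM CITCO. Following 24hr incubation, fluorescence viability and luciferase luminescence were read sequentially.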

[2] = target: Nuclear receptor subfamily 1 group I member 3 (Homo sapiens) (UniProt Q14994); test: qHTS for Constitutive Androstane Receptor (CAR) Agonist screened against the NCATS CANVASS Library (AID 1347373);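 also: every well also contained 1.5 µM PK11195 alongside the test compound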; also: potency is read from the fitted curve at half-maximal effect
Outline: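 Cells were plated and allowed to attach for 4hr, then dosed with compound in an 11-point series alongside 1.5uM PK11195. After 24hr at 37C, viability was measured fluorometrically and CAR-driven CYP2B6 reporter luminescence was recorded.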

[3] = qHTS for Hypoxia signaling pathway (HIF-1) agonists against the NCATS CANVASS Library (AID 1347375)
Outline: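 Cells plated and rested 5 h, compounds pinned in DMSO across 11 concentrations, incubated 17 h at 37C, loaded with CCF4-AM for 2 h, fluorescence read at 460 and 530 nm, then CellTiter-Glo luminescence measured for viability and normalization.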

[4] = 10-beta competent E. coli microbial cell viability qHTS against the NCATS CANVASS Library (AID 1347376); also: series mostly up to about 46 µM
Outline: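 Bacterial suspension diluted to 0.2 OD was dosed with compounds, 11-point series, then held overnight at 37C. BacTiter-Glo reagent was added, and after 20 min at room temperature ATP-dependent luminescence was measured.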

[5] = qHTS for H2AX Agonists against the NCATS CANVASS Library (AID 1347378)
Outline: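 CHO-K1 cells (1000/well, overnight at 37C) exposed to compounds at several concentrations for 3 hr at 37C, 0.76% DMSO final. Lysates read by TR-FRET (phospho-H2AX S139 Eu-cryptate antibody / H2AX-d2 antibody) after 24 hr at room temperature; 665/615 nm ratio.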

[6] = qHTS for Inflammasome Signaling Inhibitors: IL-1-beta AlphaLISA screen against the NCATS CANVASS Library (AID 1347379); conditions: outcome: dose series up to 57.5 µM;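 also: human THP-1 cells primed with LPS then triggered with ATP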
Outline: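 Secreted IL-1B from human THP-1 cells quantified by AlphaLISA 16 hr after compound addition (final up to 57.5 uM). A 1 hr compound pretreatment preceded inflammasome activation with 250 ng/mL LPS plus 1.25 mM ATP (final).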

[7] = Inflammasome Signaling qHTS Counterscreen: IL-1-beta AlphaLISA counterscreen against the NCATS CANVASS Library (AID 1347381);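 also: cell-free check with purified IL-1β in medium and no THP-1 cells; series mostly up to about 57 µM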
Outline: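 Purified IL-1-beta (4 pg/well) + compound, 11-pt conc. series; acceptor beads 6 ug/mL + biotin-Ab 0.6 nM final, 1 h RT; SA-donor 24 ug/ml final, 30 min dark RT; read ex 680/em 615.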

[8] = Cytotoxicity qHTS for assessment of Hepg2 cells membrane integrity screened against the NCATS CANVASS Library (AID 1347387)
Outline: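 Cells were seeded at 2000 per well and left overnight to attach. Compounds were pin-transferred to give 0.59 nM - 46 uM in an 11-point series and incubated 5 hr at 37C. CytoTox-ONE reagent was added and, after 10 min at room temperature, fluorescence (ex 560, em 590 nm) was read.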

[9] = qHTS assay for small molecule disruptors of mitochondrial membrane potential screened against the NCATS CANVASS Library (AID 1347389); also: series mostly up to about 46 µM; nearly all actives have a fitted effect of over 60% in size
Outline: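 Mitochondrial depolarization in HepG2 cells is scored as a falling aggregate-to-monomer fluorescence ratio after 1 hr compound exposure and 30 min staining with Mito-MPS dye at 37C, each compound tested as an 11-point titration.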

[10] = Secretion counterscreen for inhibitors of the SERCaMP assay screened against the NCATS CANVASS Library (AID 1347390);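 also: light from luciferase secreted into medium read as a measure of general secretion; series mostly up to about 77 µM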
Outline: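 SH-SY5Y cells with constitutively secreted GLuc reporter, 1000 cells/well, treated 20 h at 37C with compounds at 0.001 - 77 uM final; secreted luciferase read as luminescence after coelenterazine; Brefeldin A as positive control.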

[11] = qHTS for activators of Nrf2/ARE signaling pathway screened against the NCATS CANVASS Library (AID 1347391); also: nearly all actives have a fitted effect of over 60% in size; also: potency is read from the fitted curve at half-maximal effect
Outline: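 Beta-lactamase reporter signal, read as 460 and 530 nm emission under 405 nm excitation after 2 h CCF4 loading, reflected ARE activation in HepG2 cells treated 16 h with an 11-point series.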

[12] = qHTS for activators of dead-cell proteases activity screened against the NCATS CANVASS Library (AID 1347392);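 also: luminescence from protease leaking out of membrane-damaged cells cleaving impermeant substrate; rising signal means more cytotoxicity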
Outline: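 Cytotoxicity in HepG2 cells was assessed by released protease cleaving AAF-aminoluciferin, with luminescence as signal. Exposure lasted 5 h at 37C across an 11-point series.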

[13] = qHTS for inhibitors of ER calcium dysfunction: SERCaMP assay screened against the NCATS CANVASS Library (AID 1347393); also: nearly all actives have a fitted effect of over 40% in size; also: potency is read from the fitted curve at half-maximal effect
Outline: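 qHTS in SH-SY5Y reporter cells: 16 h compound pretreatment, 4 h thapsigargin, then secreted Gaussia luciferase measured by luminescence.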

[14] = Viability qHTS for inhibitors of the SERCaMP assay screened against the NCATS CANVASS Library (AID 1347400); also: series mostly up to about 92 µM; nearly all actives have a fitted effect of over 70% in size
Outline: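 Seed SH-SY5Y-GLuc SERCaMP MJH297 cells at 1000 per well, incubate 4 h, add compounds across an 11-point range, incubate 48 h at 37C, then add CellTiter-Glo and read luminescence.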

[15] = qHTS for Hypoxia signaling pathway (HIF-1) antagonists against the NCATS CANVASS Library (AID 1347374);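 also: HRE-bla ME-180 cells stimulated with cobalt chloride to stabilize HIF-1alpha; series mostly up to about 38 µM; nearly all actives have a fitted effect of over 60% in size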
Outline: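 Antagonism scored as loss of CoCl2-driven (60 uM stock added) HRE beta-lactamase signal, read by CCF4 FRET at 460/530 nm. Compounds were tested in an 11-point series on ME-180 reporter cells for 17 hrs at 37C, with parallel CellTiter-Glo cytotoxicity.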

[16] = DH5-alpha competent E. coli microbial cell viability qHTS against the NCATS CANVASS Library (AID 1347377); conditions: outcome: dose series up to 91.4 µM unless noted
Outline: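 Bacteria were dispensed at 0.2 OD, then compounds were pin-transferred. Plates were incubated overnight at 37C, after which BacTiter-Glo was added and luminescence measured 20 min later.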

[17] = qHTS for Antimalaria activity screened against the NCATS CANVASS Library (AID 1347380); also: nearly all actives have a fitted effect of over 40% in size; also: potency is read from the fitted curve at half-maximal effect
Outline: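 Compounds are titrated over 11 concentrations onto Dd2 parasite cultures (0.3% parasitemia, 2.5% hematocrit). Growth over 72 h at 37C in low oxygen is measured as SYBR Green DNA fluorescence after lysis.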

[18] = qHTS for Activators of p53 Stress Response Pathway screened against the NCATS CANVASS Library (AID 1347388)
Outline: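 p53RE-bla HCT-116 cells (4000/well) were plated 5 h at 37C, exposed to compounds for 16 h at 37C over an 11-point concentration series, then loaded with CCF4 for 2 h at room temperature; 460/530 nm emission ratio read.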

[19] = Vero-766 cells viability qHTS against the NCATS CANVASS Library: Counterscreen for Zika virus inhibition assay (AID 1347394); also: series mostly up to about 46 µM; nearly all actives have a fitted effect of over 60% in size
Outline: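 Vero 766 cells (1000/well), without Zika virus, were exposed to compounds for 72 h at 37C. Viability was measured by CellTiter Glo luminescence. Media-only wells served as 100% inhibition.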

[20] = qHTS for inhibitors of Wild type Zika virus screened against the NCATS CANVASS Library (AID 1347396);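 also: ATP luminescence of surviving cells so rescue from viral cell killing; series mostly up to about 46 µM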
Outline: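 Protection against wild-type Zika cytopathic effect is measured in African green monkey Vero 766 cells exposed to an 11-point compound series. Surviving cells are quantified by CellTiter Glo luminescence after 72 h.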

Row | Compound | outcome [1] | Potency [2] | outcome [3] | outcome [4] | outcome [5] | outcome [6] | outcome [7] | outcome [8] | outcome [9] | outcome [10] | Potency [11] | outcome [12] | Potency [13] | outcome [14] | outcome [15] | outcome [16] | Potency [17] | outcome [18] | outcome [19] | outcome [20]
1 | C/C(=C\CC/C(C)=C/CC[C@]1(C)CCc2cc(O)cc(C)c2O1)CC/C=C(\C)C(=O)O | inactive | inactive | inactive | inactive | inactive | inactive | inactive | inactive | inactive | inactive | inactive | inactive | inactive | inactive | – | – | – | – | – | –
2 | CC(C)c1ccc2c(c1)CCC1[C@](C)(C(=O)O)CCC[C@]21C (some centres not stated) | inactive | – | inactive | inactive | inactive | inactive | inactive | inactive | inactive | inactive | – | inactive | inactive | inactive | inactive | inactive | inactive | inactive | inactive | inactive
3 | O=C(/C=C/C=C/c1ccc2c(c1)OCO2)N1CCCCC1 | inactive | 4.14 µM (active) | – | inactive | inactive | inactive | inactive | inactive | inactive | – | inactive | inactive | 60.5 µM (active) | inactive | – | inactive | inactive | inactive | inactive | inactive
4 | CC(=O)O[C@H]1C[C@@]2(C)[C@@H](CC[C@H]3[C@@]4(C)C=CC(=O)[C@@H](C)[C@@H]4[C@H](OC(C)=O)C(=O)[C@@]32C)/C1=C(\CCC=C(C)C)C(=O)O | inactive | inactive | inactive | inactive | inactive | – | inactive | inactive | inactive | inactive | 20.9 µM (active) | inactive | 30.5 µM (active) | inactive | inactive | inactive [at 46.1 µM] | 10.6 µM (active) | inactive | inactive | –
